From PubChem BioAssay (NCI)
Several values for one entry are separate records, joined by “and”; a condition that tells them apart may be missing. Equal entries are not always repeated. Compounds without any hit were thinned out: in the full panel of roughly 83,000, 20% have a hit.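 How to read the values: 0–100, growth inhibition (40 = 60% inhibited); 0, no net growth; -100 to 0, cell death (-40 = 40% of starting cells died; -100 = all dead).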 Unmarked numbers belong to inactive results. Activity calls are given as the source filed them. The calls were made as follows: active = growth percent below 10; inactive = the rest. Starred links: 1 amine or outer side, 2 acyl side, 3 side chain; linkers in the order of their positions; H or OH if unused. Positions of bridges follow the written chain, without caps; N, C: chain ends. Non-standard residues stand in square brackets, D forms with d. Residues, ends and D or L forms follow the SMILES beside them. Chains are numbered I, II in the order given. Actinocin(9to1) = Cc1c2oc3c(C)ccc(C(=O)[*:1])c3nc-2c(C(=O)[*:2])c(N)c1=O; aThr = C[C@H](O)[C@H](N)C(=O)O; NMeV = CN[C@H](C(=O)O)C(C)C; Sar = CNCC(=O)O

The compounds below were run on SK-MEL-5 melanoma (assay: NCI-60 one-dose screen, 48 h (100 = growth as untreated, 0 = no growth, -100 = all killed)). Conditions: 10 µM.

Question: How did the growth turn out when Cc1cnc(/C=N\NC(N)=S)c2cccc(N)c12 was run?
Answer: 54.8%

Question: How did the growth turn out when CCCCCCCCCCCCCCCCCN was run?
Answer: 103%

Question: With BrC/C=C/C[P+](c1ccccc1)(c1ccccc1)c1ccccc1 as the compound, how does the growth read?
Answer: 53.9%

These compounds were tested on UACC-62 melanoma in the same assay as above. Conditions: 10 µM.

Question: How did the growth turn out when N#C/C(=C1C=C/C(=N\O)C(Cl)=C\1)c1ccccc1 was run?
Answer: 26.2%

Question: How did the growth turn out when CN(C)CCC(=O)c1c[nH]c2ccccc12 was run?
Answer: 113%

Question: Which growth does the source give for O=c1[nH]cc(F)c(=O)[nH]1 here?
Answer: 51.9% and 48.4%

Question: Which growth does the source give for CSc1ccc2c(c1)C(N1CCN(C)CC1)Cc1ccccc1S2 (stereo not given) here?
Answer: -69.5% (active)

Question: Which growth does the source give for COc1cc(C(C)(C)C)cc(OC)c1C(O)(c1c(OC)cc(C(C)(C)C)cc1OC)c1c(OC)cc(C(C)(C)C)cc1OC here?
Answer: -86.3% (active)

Question: S=c1[nH]nc(Cc2ccccc2)c(=S)[nH]1 was tested. Which growth did it give?
Answer: 110%

Question: For O=C(/C(=C/c1ccccc1)CBr)c1ccccc1, which growth is on record?
Answer: 72.7%

Question: For Nc1ccc2cc(Br)c3ccccc3c2c1, which growth is on record?
Answer: 73.8%

Question: CN1CCN(c2ccc3nc(-c4ccc5nc(-c6ccc(O)cc6)[nH]c5c4)[nH]c3c2)CC1 was tested. Which growth did it give?
Answer: 39.5%

Question: With Cc1cc(NCCCN(C)C)c2ccc3c(ccc4c(NCCCN(C)C)cc(C)nc43)c2n1 as the compound, how does the growth read?
Answer: -96.9% (active)

Question: Cc1c2oc3c(C)ccc(C(=O)N[C@@H]4C(=O)N[C@H](C(C)C)C(=O)N5CCC[C@H]5C(=O)N(C)CC(=O)N(C)[C@@H](C(C)C)C(=O)O[C@H]4C)c3nc-2c(C(=O)N[C@@H]2C(=O)N[C@H](C(C)C)C(=O)N3CCC[C@H]3C(=O)N(C)CC(=O)N(C)[C@@H](C(C)C)C(=O)O[C@H]2C)c(N)c1=O (I: [aThr][dV]P[Sar][NMeV] / II: [aThr][dV]P[Sar][NMeV]; ester I:1-I:C, II:1-II:C; linker I:N-II:N via Actinocin(9to1)) was tested. Which growth did it give?
Answer: -74.5% (active)

Question: For Cc1cnc(/C=N\NC(N)=S)c2cccc(N)c12, which growth is on record?
Answer: -15.7% (active)

Question: Which growth does the source give for CCCCCCCCCCCCCCCCCN here?
Answer: 102%

Question: Which growth does the source give for BrC/C=C/C[P+](c1ccccc1)(c1ccccc1)c1ccccc1 here?
Answer: 52.8%

These compounds were tested on LOX IMVI melanoma in the same assay as above. Conditions: 10 µM.

Question: For N#C/C(=C1C=C/C(=N\O)C(Cl)=C\1)c1ccccc1, which growth is on record?
Answer: 1.14% (active)

Question: How did the growth turn out when CN(C)CCC(=O)c1c[nH]c2ccccc12 was run?
Answer: 103%

Question: How did the growth turn out when O=c1[nH]cc(F)c(=O)[nH]1 was run?
Answer: 41.7% and 51%

Question: CSc1ccc2c(c1)C(N1CCN(C)CC1)Cc1ccccc1S2 (stereo not given) was tested. Which growth did it give?
Answer: -5.64% (active)

Question: For COc1cc(C(C)(C)C)cc(OC)c1C(O)(c1c(OC)cc(C(C)(C)C)cc1OC)c1c(OC)cc(C(C)(C)C)cc1OC, which growth is on record?
Answer: -69.2% (active)

Question: For S=c1[nH]nc(Cc2ccccc2)c(=S)[nH]1, which growth is on record?
Answer: 94.4%

Question: With O=C(/C(=C/c1ccccc1)CBr)c1ccccc1 as the compound, how does the growth read?
Answer: 44.3%

Question: With CN1CCN(c2ccc3nc(-c4ccc5nc(-c6ccc(O)cc6)[nH]c5c4)[nH]c3c2)CC1 as the compound, how does the growth read?
Answer: 93.9%

Question: For Cc1cc(NCCCN(C)C)c2ccc3c(ccc4c(NCCCN(C)C)cc(C)nc43)c2n1, which growth is on record?
Answer: -76% (active)

Question: How did the growth turn out when Cc1c2oc3c(C)ccc(C(=O)N[C@@H]4C(=O)N[C@H](C(C)C)C(=O)N5CCC[C@H]5C(=O)N(C)CC(=O)N(C)[C@@H](C(C)C)C(=O)O[C@H]4C)c3nc-2c(C(=O)N[C@@H]2C(=O)N[C@H](C(C)C)C(=O)N3CCC[C@H]3C(=O)N(C)CC(=O)N(C)[C@@H](C(C)C)C(=O)O[C@H]2C)c(N)c1=O (I: [aThr][dV]P[Sar][NMeV] / II: [aThr][dV]P[Sar][NMeV]; ester I:1-I:C, II:1-II:C; linker I:N-II:N via Actinocin(9to1)) was run?
Answer: 9.98% (active)

Question: How did the growth turn out when Cc1cnc(/C=N\NC(N)=S)c2cccc(N)c12 was run?
Answer: 6.91% (active)

Question: For CCCCCCCCCCCCCCCCCN, which growth is on record?
Answer: 102%

Question: For BrC/C=C/C[P+](c1ccccc1)(c1ccccc1)c1ccccc1, which growth is on record?
Answer: 2.3% (active)
